Source: PubChem BioAssay (National Center for Advancing Translational Sciences (NCATS))
HepG2 viability: qHTS for Inhibitors of TGF-b: Cytotox Counterscreen. HepG2 CAGA-GFP viability, ATP luminescence, 18 h. Potency, µM (top dose mostly 46.1 µM), hits mostly cytotoxic. hit rate 0.76% among 410,000. AID 588856, 2011
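CellTiter-Glo luminescence gave cytotoxicity after 18 hours at 37 degrees C. The cells were HepG2 CAGA-GFP in 1% FBS DMEM, stimulated with 500 pg/mL TGF-beta after compound addition. %Activity was normalised to no-cell wells (complete cell-killing) and DMSO (no toxicity), and curves were fitted and classified.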
TGFb inhibitor: qHTS for Inhibitors of TGF-b; HepG2 CAGA-GFP TGF-b/SMAD3 reporter, GFP fluorescence, 18 h; TGF-beta stimulated, 500 pg/mL final; Potency, µM (top dose mostly 46.1 µM), most hits filed as inhibitors; hit rate 1.2% among 410,000; also: nearly all actives have a fitted effect of over 65% in size
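Inhibition of TGF-beta-driven CAGA-GFP reporter expression in HEPG2 cells is measured by cellular GFP fluorescence after 18 h stimulation with 500 pg/mL recombinant TGF-beta in 1% FBS medium at 37 degrees C.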
A549 tox: Nrf2 qHTS screen for inhibitors: counterscreen for cytotoxicity | A549 ARE-Fluc cells, CellTiter-Fluor viability, 18-24 h | Potency, µM (titrated, usually from 46 µM), actives largely listed as inhibitors | hit rate 0.16% among 390,000 | AID 504648, 2011
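Cytotoxicity counterscreen: CellTiter-Fluor fluorescence was measured in A549 ARE_Fluc cells after 18-24 h of compound exposure in a concentration series. The subsequent BugLite luminescent read reports ARE-luciferase activity.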
ATXN viability: Viability Counterscreen for Primary qHTS for Inhibitors of ATXN expression; hit rate 0.49% among 400,000; Potency, µM (series often up to 56.7 µM), hits mostly cytotoxic; S2 cells (HEK-293 line with an ATXN2-luciferase reporter) viability, CellTiter-Fluor protease fluorescence, 24 h; AID 651635, 2014; also: nearly all actives have a fitted effect of over 40% in size
Nrf2 inh: Nrf2 qHTS screen for inhibitors. A549 ARE-Fluc reporter, luciferase luminescence, 18-24 h. Potency, µM (highest dose often 46 µM), hits mostly inhibitors. hit rate 2.1% among 360,000; also: nearly all actives have a fitted effect of over 60% in size
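A549 ARE_Fluc cells (5000/well, 5% FBS OPTI-MEM) pre-incubated 2 h, then treated with compounds 18-24 h at 37C/5% CO2 in concentration-response. CellTiter-Fluor viability read first; BugLite luciferase luminescence after 15 min at room temperature gives Nrf2 activity.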
ATXN2 expr inh: Primary qHTS for Inhibitors of ATXN expression | HEK-293 ATXN2-luciferase reporter, luminescence, 24 h | Potency, µM (series often up to 57 µM), actives largely listed as inhibitors | hit rate 0.72% among 360,000; also: nearly all actives have a fitted effect of over 55% in size
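ATXN2-luciferase reporter cells (luciferase flanked by upstream and downstream ATXN2 gene portions) were treated 24 h at 37 °C with compounds at up to 57 uM. SteadyGlo luminescence gave expression; GF-AFC fluorescence gave viability.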
Of the large screens only hits and unclear results are named; the others gave an inactive call. Only some compounds are listed: those with a hit (about 3.8% of all), similar ones and a draw of the others. Calls follow the shape of the dose curve; as a rule, active = well fitted curve in the direction sought with a large enough effect; inconclusive = small, poorly fitted or top-dose-only effect, or another doubt; inactive = no such curve, though single readings can be large; an effect the other way counts as inactive or inconclusive.

CC1CC(=O)N(CC(=O)Nc2ccccc2F)c2ccccc2S1(=O)=O (stereo unspecified)	none
CC(O)CNCCCOc1ccc(Cl)cc1C(C)(C)C (stereo unspecified)	TGFb inhibitor inconclusive, ATXN viability inconclusive, ATXN2 expr inh 34µM
Cc1ccc(S(=O)(=O)N(C)C)cc1NC(=O)CSc1nc2ncc(Cl)cc2[nH]1	TGFb inhibitor inconclusive, Nrf2 inh inconclusive
Cn1c2cc(C=O)sc2c2cnn(Cc3ccccc3F)c(=O)c21	none (no result: HepG2 viability, TGFb inhibitor, ATXN viability, ATXN2 expr inh)
Cc1cccc(-c2nc(CSCC(=O)N3CCN(c4ccccc4)CC3)c(C)o2)c1	TGFb inhibitor 11.2µM, Nrf2 inh 23.1µM (no result: ATXN viability, ATXN2 expr inh)
Cc1ccc(S(=O)(=O)CCC(=O)NCCN2C(=O)S/C(=C\c3ccccc3)C2=O)cc1	ATXN viability inconclusive
CCOC(=O)c1c(C)oc2nc(C)nc(NCCc3ccc(OCC)cc3)c12	TGFb inhibitor inconclusive, Nrf2 inh 23µM
O=C(CCc1ccncc1)NC1CCCc2c1cnn2-c1ccc(F)cc1F (stereo unspecified)	TGFb inhibitor inconclusive, Nrf2 inh 8.2µM, ATXN2 expr inh inconclusive
CC(C)c1nc(SCC(=O)N2CCCCCC2)c2c(=O)n(C)c(=O)n(C)c2n1	ATXN viability inconclusive, Nrf2 inh inconclusive
O=C(NCc1cccnc1)c1cc(C2CCCCN2C(=O)CCCc2ccccc2)on1 (stereo unspecified)	none (no result: A549 tox, Nrf2 inh)
Cc1nn(Cc2ccc(Cl)c(Cl)c2)c(C)c1NC(=O)c1cc(CC(C)C)on1	TGFb inhibitor inconclusive, A549 tox inconclusive, ATXN viability inconclusive, Nrf2 inh 8.2µM, ATXN2 expr inh inconclusive
CC(C)OCCCNC1=C(Cl)C(=O)c2ccccc2C1=O	TGFb inhibitor inconclusive, Nrf2 inh inconclusive
Cc1sc(-c2cc3ccccc3oc2=O)nc1-c1ccc(Cl)cc1	none (no result: Nrf2 inh)
COc1ccc(CNC(=O)C[C@H]2C[C@H](C(=O)N3CCOCC3)[C@@]3(C)c4[nH]c5ccc(Cl)cc5c4CCN3C2=O)cc1OC	TGFb inhibitor inconclusive
CCn1cc(CN2CCN(CCC(C)C)C(CCO)C2)c2ccccc21 (stereo unspecified)	HepG2 viability 11µM (no result: ATXN2 expr inh)
CCn1c(CNC(=O)c2cc(OC)c(OC)c(OC)c2)cc2ccccc21	Nrf2 inh 21µM
COc1cccc(/C=N/Nc2nc3ccccc3[nH]2)c1O	TGFb inhibitor 3.2µM, ATXN viability inconclusive (no result: ATXN2 expr inh)
CC(OC(=O)CC(NC(=O)c1ccccc1Cl)c1ccccc1)C(=O)Nc1cccc(Cl)c1Cl (stereo unspecified)	ATXN viability inconclusive
COc1ccc(Cc2c3cc(OC)c(OC)cc3cc[n+]2C)cc1OC	none
COC(=O)C1=C(C)NC(=O)NC1c1ccc(OC)c(OC)c1 (stereo unspecified)	none (no result: A549 tox, Nrf2 inh, ATXN2 expr inh)
Cc1ccccc1C(=O)NC1CCN(Cc2ccccc2)CC1	none
CCCOC(=O)N1CCN(/[N+]([O-])=N/Oc2ccc([N+](=O)[O-])cc2[N+](=O)[O-])CC1	TGFb inhibitor 7.1µM, A549 tox inconclusive (no result: ATXN viability, ATXN2 expr inh)
CN(Cc1ccc(OC(F)F)cc1)C(=O)C1CCN(S(=O)(=O)c2ccc3c(c2)OCCO3)CC1	TGFb inhibitor inconclusive, Nrf2 inh 23µM (no result: ATXN viability, ATXN2 expr inh)
NS(=O)(=O)c1cccc(NC(=O)CSc2nn(-c3ccccc3)c(=S)s2)c1	none
Cc1ccc(C2=NN(C(=O)CCl)C(c3cccs3)C2)o1 (stereo unspecified)	HepG2 viability 8.91µM, TGFb inhibitor 8.91µM, ATXN2 expr inh 7.52µM (no result: ATXN viability)
COc1ccc(NC(=O)CCOc2ccccc2F)cc1S(=O)(=O)N1CCCCC1	Nrf2 inh 21µM
O=C(CCSc1ccc(Cl)cc1)N1CCN(S(=O)(=O)c2ccccc2)CC1	none
CCOC(=O)c1cnc2c(OC)cccc2c1Nc1ccc2c(c1)OCCO2	A549 tox inconclusive, ATXN viability inconclusive, Nrf2 inh inconclusive, ATXN2 expr inh inconclusive
Cc1cc(OCC(=O)N2CCC(c3nc4ccccc4s3)CC2)ccc1Cl	TGFb inhibitor 10µM, ATXN viability inconclusive, Nrf2 inh inconclusive, ATXN2 expr inh inconclusive
O=C(COc1ccc(S(=O)(=O)N2CCOCC2)cc1Cl)NC1CCCCC1	TGFb inhibitor inconclusive
COc1ccc(CNC(=O)Cn2c(=O)cc(C)c3c(C)nn(-c4cccc(Cl)c4C)c32)cc1	none
O=C(Cn1nnc(-c2ccccc2)n1)Nc1cccc(S(=O)(=O)N2CCCC2)c1	TGFb inhibitor inconclusive, Nrf2 inh 16µM
CCOc1cc2c(c3c1C(c1ccccc1)N(S(=O)(=O)c1ccc(C)cc1)C3)C(=O)C=CC2=O (stereo unspecified)	HepG2 viability 8.9µM, TGFb inhibitor inconclusive, ATXN viability 6.3µM, ATXN2 expr inh inconclusive (no result: A549 tox, Nrf2 inh)
Cc1ccccc1-c1cccc([C@@H]2C[C@H]3[C@H](CON3C)CN2C(=O)C(C)(C)C)c1	none
O=C(c1cccs1)N1CCN(c2nc3ccccc3s2)CC1	Nrf2 inh inconclusive
O=C(/C=C/c1cc(Br)ccc1O)c1ccco1	HepG2 viability 11µM, TGFb inhibitor inconclusive, ATXN2 expr inh inconclusive (no result: ATXN viability)
Cc1cc(-c2ccco2)c(C#N)c2nc3ccccc3n12	ATXN viability inconclusive
COc1cc(/C=C2/SC(=S)N(CCC(=O)Nc3cccnc3)C2=O)cc(OC)c1OC	ATXN viability inconclusive (no result: A549 tox, Nrf2 inh, ATXN2 expr inh)
COc1ccc(NC(=O)CSC2=Nc3ccccc3C3=NC(CC(=O)NCc4ccc(F)cc4)C(=O)N23)cc1 (stereo unspecified)	none (no result: ATXN viability, Nrf2 inh, ATXN2 expr inh)
CNC[C@@H](C)NC[C@@H](Cc1ccccc1)NCCc1ccccc1	none
Cc1cccc(C)c1OCC(=O)N(Cc1ccco1)Cc1ccco1	none (no result: ATXN viability, ATXN2 expr inh)
Cc1c(NS(=O)(=O)c2cc(C(=O)NCc3ccco3)cc(Cl)c2Cl)c(=O)n(-c2ccccc2)n1C	none
